Pf growth 96h – P. falciparum growth inhibition at 96 hour, primary screen for plastid delayed-death inhibitors; 320,000 tested, 6.9% active; Potency, µM (highest dose often 28.7 µM), for the others: at the top dose activity change, negative = inhibition, actives largely listed as inhibitors; P. falciparum luciferase reporter growth, 96 h; also: potency is read from the fitted curve at half-maximal effect; % is scaled to controls: 0 for no effect and ±100 for the full control effect
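Two-generation exposure (96 h) targets delayed-death phenotype. Reporter parasites carrying integrated firefly luciferase, in red cells at 2% hematocrit and 0.05% parasitemia final, kept at 37 C, 5% CO2; luminescence loss indicates inhibition.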
HCMV antiviral – inhibitors of human cytomegalovirus. HFF cells, HCMV-luciferase reporter, 72 h; hits give low values. 410,000 tested, 4.5% active. activity change, negative = inhibition, % at 57.5 µM; in the data active = activity change below about -60%; inconclusive = no clear call, values can overlap the other calls; inactive = above about -39%; also: % is scaled to controls: 0 for no effect and ±100 for the full control effect
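Inhibition of viral replication was scored as loss of reporter luminescence in HFFs infected with HCMV-luciferase (MOI 1 PFU/cell) for 72 h; compounds tested at 2 doses, normalized to buffer and Salinomycin controls.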
Shiga inhibitor – blocks Shiga toxin action in Vero cells. Vero cells, Shiga toxin protein synthesis inhibition reporter. inhibition, % at 38.7 µM. 290,000 tested, 9.2% active. AID 2315; in the data active = inhibition mostly above about 28%, no sharp cut-off; inactive = mostly below about 43%; also: 0% is about no effect
CHX counter – affects cycloheximide protein synthesis inhibition readout, counter-screen | cell reporter, cycloheximide protein synthesis inhibition counterscreen | max response, % | 300,000 tested, 12% active | AID 2314; in the data active = max response mostly above about 13%, no sharp cut-off; inactive = mostly below about 14%; also: read at 38.3 µM for the half of the compounds with a filed dose; 0% is about no effect
Pf growth 48h – inhibits P. falciparum growth in the first generation, 48 h; P. falciparum luciferase growth in erythrocytes, 48 h; 310,000 tested, 5.9% active; Potency, µM (top dose mostly 28.7 µM), inactives show at the highest dose activity change, negative = inhibition, actives largely listed as inhibitors; also: potency is read from the fitted curve at half-maximal effect; % is scaled to controls: 0 for no effect and ±100 for the full control effect
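Read-out is firefly luciferase luminescence from an integrated reporter in P. falciparum, so falling signal marks reduced parasite growth. Infected erythrocytes were at 2% hematocrit and 0.1% parasitemia (final) in Albumax-supplemented RPMI 1640.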
Active calls of the source: *; ? = inconclusive; / = no result shown. Sampled rows, rich in hits. Any-hit rate of the full collection: about 20%. Unless noted, calls follow the shape of the dose curve; as a rule, active = well fitted inhibition curve with a large enough effect; inconclusive = small, poorly fitted or top-dose-only effect, or another doubt; inactive = no such curve, though single readings can be large or run the other way.

SMILES	Pf growth 96h	HCMV antiviral	Shiga inhibitor	CHX counter	Pf growth 48h
COc1ccc(N2CCN(c3cnc4ccccc4n3)CC2)cc1	84%	-2	70*	37*	46%
Cc1ccc(CNC(=O)C2CCN(S(=O)(=O)c3ccc4c(c3)CC(C)N4C(=O)C3CCC3)CC2)o1 (stereo not given)	?	-24	-8	1	?
O=C(COC(=O)/C=C/c1ccccc1)NCCC1=CCCCC1	30%	-26	-5	8	6%
Cc1cccc(NCc2ccccc2O)c1	8%	-7	25	18*	-4%
CCOc1ccc(S(=O)(=O)N(C(C)=O)c2ccc3oc(C)c(C(=O)OC)c3c2)cc1	/	-62*	/	/	/
O=[N+]([O-])c1ccccc1N/N=C/c1ccc2c(c1)OCO2	215%	69	68*	40*	127%
COc1ccc(C(=O)N2CCC(C(=O)c3ccc(F)cc3)CC2)cc1	8%	-20	-11	-3	-10%
COC(=O)C(c1ccccc1)C1CCCCN1 (stereo not given)	?	/	/	/	-13%
COC(=O)C1=C(SC)N(c2ccc(OC)cc2)C(c2ccccc2)CC1=O (stereo not given)	?	18	-2	-4	-29%
CC(C)(C)OC(=O)CC[C@@H](C(=O)N1CCN(C(=O)OC(C)(C)C)CC1)n1cc(C(CO)NC(=O)OC(C)(C)C)nn1 (stereo not given in full)	?	25	-3	-2	?
Cc1ccc(C)n1-c1ccc(N2CCOCC2)c(Br)c1	15µM*	-10	-10	-2	/
O=C(c1ccco1)N1CCN(c2nc3ccc(Cl)cc3s2)CC1	/	-5	/	/	/
C/C(=N\NC(=O)c1nn(C)cc1Br)c1cccc(NC(=O)C2CCCC2)c1	5%	18	102*	65*	9%
COc1cccc(C(=O)C[n+]2cccc3cc(OC)ccc32)c1	?	24	/	/	10µM*
O=C(COC(=O)C1CCN(c2ccc(C(F)(F)F)cn2)CC1)Nc1ncc(Cl)cc1Cl	8%	0	/	/	14%
Cc1nc2ncnn2c(N2CCN(S(=O)(=O)c3ccc(Br)cc3)CC2)c1C	50%	-39	-12	-2	-12%
Cc1cccc(C(C)C)c1NC(=O)C(C)OC(=O)Cn1cnc2c1c(=O)n(C)c(=O)n2C (stereo not given)	23%	-7	/	/	47%
O=C(NC(=S)Nc1ccccc1Cl)c1cncc(Br)c1	12µM*	-7	-9	-2	0%
Cc1ccc(-c2cc(C(=O)N3CCN(c4ncccn4)CC3)c3ccccc3n2)cc1	13%	22	53	49*	?
O=C(Cn1ccn(-c2ccc(F)c(F)c2)c(=O)c1=O)Nc1ccccc1F	/	-6	/	/	/
NCCCC[C@H](NC(=O)CNC(=O)[C@@H]1CCCN1C(=O)[C@H](Cc1ccc(O)cc1)NC(=O)CN)C(=O)N[C@@H](Cc1ccccc1)C(=O)O	/	/	-7	-7	/
Cc1c(C(=O)Nc2ccc(Br)cc2)cnn1C	182%	118	130*	78*	174%
CN(C)/C=N/c1ncc(C(=O)c2ccc(-c3ccccc3)cc2)s1	33%	?	24	19	33%
O=C(Nc1ccc(-c2csc(Nc3ccc(Cl)cc3)n2)cc1)c1ccccc1	/	-34	/	/	/
COc1ccccc1OC(C)C(=O)Nc1ccccc1C(=O)NCc1cccnc1 (stereo not given)	28%	-4	4	-2	19%
SMILES	Pf growth 96h	HCMV antiviral	Shiga inhibitor	CHX counter	Pf growth 48h
CCOc1ccc(C(=O)NCC(=O)OCc2csc(-c3ccccc3)n2)cc1	0%	-9	3	15	35%
COc1ccc2nc(SCC(=O)C(C)(C)C)[nH]c2c1	115%	75	65*	43*	114%
Cc1ccc(C(=O)N2CCN(C34CC5CC(CC(C5)C3)C4)CC2)o1	?	-82*	-7	-3	20%
CO/N=C/C(NC(=O)c1ccc(C(F)(F)F)cc1)C(=O)OC (stereo not given)	?	-26	48	23*	401%
Cc1cc(C)nc(SCc2ccc(C(=O)N/N=C3\CC(C)CC(C)(C)C3)cc2)n1 (stereo not given)	?	-9	-4	-1	0%
COc1ccc(C(=O)C[n+]2ccc3ccccc3c2C)cc1	?	65	94*	45*	?
Cc1ccc(Nc2nc(N)nc(CSc3ncccn3)n2)cc1	89%	-19	68*	29*	/
CCOC(=O)c1c(-c2ccccc2)csc1NC(=O)CSc1nnnn1C	/	-32	-4	4	4.7µM*
COC(=O)C1=NNC(C(=O)c2ccco2)C1c1ccc(OC)cc1 (stereo not given)	-21%	-64*	-6	1	-13%

Source: PubChem BioAssay (National Center for Advancing Translational Sciences (NCATS))
